A short description of test [1]: anti-His antibody binders, primary screen, artefact control for SMM control protein annotation, biochemical, small-molecule microarray, 635 nm fluorescence (AID 1128).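 Further: score merges feature fluorescence with signal-to-noise for each printed compound spot.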 The conditions noted are these: anti-His Alexa647 antibody binding, higher = more signal.
For test [2], the system named is Human papillomavirus type 1a E7 protein (residues 1-88). Description: HPV1a E7 small-molecule binders, primary screen, biochemical, small-molecule microarray, residues 1-88, 635 nm (AID 1129). Particulars: small-molecule microarray binding, fluorescence 635 nm; higher = more signal.
In test [3] the target is Focal adhesion kinase 1 (Homo sapiens) (UniProt Q05397). Description: small-molecule microarray binders of FAK, primary screen, biochemical, 635/667 nm fluorescence, BSA, DTT (AID 1130).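 Further: composite of spot emission at 667 nm and signal to noise over triplicate slides.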 Particulars: PTK2 binding, 635 nm fluorescence, higher = more signal.
In test [4] the test system is Fibrinogen (Alexa647-labelled). The test is described as follows: fibrinogen binders on compound microarrays, profiling panel, artefact control for SMM control-protein annotation, biochemical, small-molecule microarray, 635/667 nm fluorescence (AID 1131).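 Further: z-score merges 667 nm fluorescence with per-spot signal-to-noise over triplicate slides.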 Particulars: fibrinogen-A647 binding fluorescence, higher = more signal.
For test [5], the target named is Follistatin (Homo sapiens) (UniProt P19883). Description: follistatin binders on small-molecule microarrays, primary screen, biochemical, small-molecule microarray, 635/667 nm fluorescence (AID 1132). The conditions noted are these: FST binding, 635 nm fluorescence, higher = more signal.
In test [6] the target is Fibroblast growth factor 2 (Homo sapiens) (UniProt P09038). Description: FGF2 binders on small-molecule microarrays, primary screen, biochemical, small-molecule microarray, 635/667 nm fluorescence (AID 1133). Particulars: small-molecule microarray binding, FGF2, fluorescence 635/667; higher = more signal.
The nature of test [7]: mitochondrial membrane potential change in A549 cells, profiling panel, cell-based, JC-1 fluorescence, basal, 24 h, 100 nL (AID 1138).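 Further: A549 lung adenocarcinoma cells under basal conditions with no added stimulus; test concentration not given here.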 The conditions noted are these: higher = more signal.
Another test relates to Lefty1. Description: Lefty1 binders on small-molecule microarrays, primary screen, biochemical, small-molecule microarray, 635/667 nm fluorescence (AID 1139). The conditions noted are these: small-molecule microarray binding, fluorescence 635/667; higher = more signal.
The test system of test [8] is wheat germ agglutinin (Triticum aestivum), Alexa647-labelled. The test is described as follows: wheat germ agglutinin binders on compound microarrays, profiling panel, artefact control for SMM control-protein annotation, biochemical, small-molecule microarray, 635/667 nm fluorescence (AID 1140).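 Further: score merges 667 nm feature emission with signal to noise over triplicate slides.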 Particulars: WGA-A647 binding, 635 nm fluorescence, higher = more signal.

Test [9] concerns the target Luciferin 4-monooxygenase (Photinus pyralis) (UniProt P08659). Description: firefly luciferase enzyme inhibitors, primary screen, biochemical, luminescence, purified enzyme, 2006 set (AID 1141).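 Further: cell-free assay with purified firefly luciferase at 100 ng per well in PBS; test concentration not given here.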 The conditions noted are these: SteadyGlo luminescence, 30 min, higher = more signal, called active from +8 up or from −8 down.
The subject of test [10] is Wnt5a (protein binding on small-molecule microarray). The test is described as follows: Wnt5a binders on small-molecule microarray, primary screen, biophysical, 635/667 nm fluorescence (AID 1142).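 Further: fluorescence read at 667 nm with signal to noise per printed feature.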 The conditions noted are these: 635 nm fluorescence, higher = more signal.
Test [11] can be described thus: cell viability in Huh7 cells, primary screen, cytotoxicity control for HCV replication inhibitor project, CellTiter-Glo luminescence, basal, 48 h (AID 1143).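 Further: Huh7 hepatoma cells carrying a hepatitis C replication reporter with no stimulus; test concentration not given here.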 Particulars: Huh7 HCV replicon, higher = more signal, called active from +8 up or from −8 down.
A short description of test [12]: P. aeruginosa biofilm formation inhibitors, primary screen, PAO1 strain, BacTiter-Glo luminescence, LB-PBS (AID 1144). Particulars: 12 h, higher = more signal.
Test [13] is described as follows: CREB reporter modulators without forskolin, primary screen, cell-based, PC12, CRE-LacZ reporter, unstimulated (AID 1145). The conditions noted are these: no forskolin, luminescence, 4.5 h, higher = more signal, called active from +8 up or from −8 down.
The nature of test [14]: CREB reporter modulators under forskolin, primary screen, cell-based, PC12, CRE-LacZ reporter, forskolin-stimulated (AID 1146).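 Further: PC12 cells with 6xCRE LacZ reporter stimulated by forskolin 10 µM; beta-galactosidase reporter signal reflecting CREB driven transcription.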 Particulars: luminescence, 4.5 h, higher = more signal, called active from +8 up or from −8 down.
Test [15] concerns the target Streptavidin (Streptomyces avidinii) (UniProt P22629). Description: streptavidin binders on small-molecule microarray, primary screen, artefact control for SMM compound annotation, biophysical, 635/667 nm fluorescence (AID 1147).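 Further: signal reflects streptavidin binding to arrayed compounds as a control protein.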 Particulars: streptavidin binding, higher = more signal.
Test [16] can be described thus: small-molecule binders of probe aInhba, primary screen, biochemical, small-molecule microarray, 635/667 nm fluorescence (AID 1148).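 Further: score merges 667nm spot fluorescence with signal-to-noise for antibody binding to printed compounds.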 Particulars: higher = more signal.
The target in test [17] is Torsin-1A (Homo sapiens) (UniProt O14656). The test is described as follows: torsin A binders from cell lysate, primary screen, small-molecule microarray, wild-type, 635/667 nm (AID 1149). Particulars: COS7 hTOR1A-WT lysate, 635 nm fluorescence, higher = more signal.
Test [18] has the same target. Description: small-molecule binders of mutant TOR1A in lysate, primary screen, cell lysate, small-molecule microarray, COS7 lysate, 635/667 nm fluorescence (AID 1150).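 Further: score pools 667 nm emission and signal to noise measuring lysate protein binding.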 Particulars: COS7 hTOR1A mutant lysate, 635 nm fluorescence, higher = more signal.
Test [19] relates to Sonic hedgehog protein (Shh). The test is described as follows: small-molecule binders of Shh protein, primary screen, biochemical, small-molecule microarray, 635/667 nm fluorescence (AID 1151).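 Further: Shh protein binding to compounds spotted on small-molecule microarray slides; score combines spot fluorescence intensity with signal-to-noise across triplicate slides.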 Particulars: small-molecule microarray binding, 635 nm fluorescence; higher = more signal.

The text below walks through data of PubChem BioAssay.

The source made the active and inactive calls. Unless noted, how the calls were made is not given here.

Chain of Streptavidin (Streptomyces avidinii) (P22629 whole entry, looked up): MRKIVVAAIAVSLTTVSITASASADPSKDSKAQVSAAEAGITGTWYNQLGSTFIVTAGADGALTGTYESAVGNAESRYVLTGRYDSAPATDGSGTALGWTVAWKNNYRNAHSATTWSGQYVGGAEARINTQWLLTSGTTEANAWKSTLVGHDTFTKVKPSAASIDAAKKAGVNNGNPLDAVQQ
Chain of Focal adhesion kinase 1 (Homo sapiens) (Q05397 whole entry, looked up): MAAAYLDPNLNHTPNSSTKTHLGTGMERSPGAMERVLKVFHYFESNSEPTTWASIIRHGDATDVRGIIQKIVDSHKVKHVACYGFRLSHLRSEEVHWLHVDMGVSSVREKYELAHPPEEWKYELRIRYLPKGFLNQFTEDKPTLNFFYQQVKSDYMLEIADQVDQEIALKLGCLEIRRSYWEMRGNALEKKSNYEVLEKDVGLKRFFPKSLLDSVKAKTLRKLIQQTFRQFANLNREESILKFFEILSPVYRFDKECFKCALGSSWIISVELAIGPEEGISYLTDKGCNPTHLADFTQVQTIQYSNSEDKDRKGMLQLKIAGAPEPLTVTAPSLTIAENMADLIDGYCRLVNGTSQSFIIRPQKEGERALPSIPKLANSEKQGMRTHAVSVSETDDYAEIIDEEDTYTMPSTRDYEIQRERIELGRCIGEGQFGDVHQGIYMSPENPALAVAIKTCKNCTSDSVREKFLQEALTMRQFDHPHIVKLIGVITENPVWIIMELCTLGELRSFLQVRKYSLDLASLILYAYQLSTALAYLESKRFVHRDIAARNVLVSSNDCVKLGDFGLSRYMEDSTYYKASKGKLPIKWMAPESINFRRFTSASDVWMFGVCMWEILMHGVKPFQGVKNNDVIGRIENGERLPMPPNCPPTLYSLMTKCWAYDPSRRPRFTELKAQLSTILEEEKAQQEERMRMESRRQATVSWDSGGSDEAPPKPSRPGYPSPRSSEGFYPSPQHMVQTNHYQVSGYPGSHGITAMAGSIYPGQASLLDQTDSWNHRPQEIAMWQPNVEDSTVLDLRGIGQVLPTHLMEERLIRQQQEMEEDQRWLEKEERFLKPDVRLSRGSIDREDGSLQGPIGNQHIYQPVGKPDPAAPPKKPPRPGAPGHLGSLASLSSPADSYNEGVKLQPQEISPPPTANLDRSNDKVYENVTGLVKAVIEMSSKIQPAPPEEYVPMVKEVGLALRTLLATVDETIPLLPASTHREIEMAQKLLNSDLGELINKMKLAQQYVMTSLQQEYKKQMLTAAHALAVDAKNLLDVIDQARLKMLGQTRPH
Chain of Follistatin (Homo sapiens) (P19883 whole entry, looked up): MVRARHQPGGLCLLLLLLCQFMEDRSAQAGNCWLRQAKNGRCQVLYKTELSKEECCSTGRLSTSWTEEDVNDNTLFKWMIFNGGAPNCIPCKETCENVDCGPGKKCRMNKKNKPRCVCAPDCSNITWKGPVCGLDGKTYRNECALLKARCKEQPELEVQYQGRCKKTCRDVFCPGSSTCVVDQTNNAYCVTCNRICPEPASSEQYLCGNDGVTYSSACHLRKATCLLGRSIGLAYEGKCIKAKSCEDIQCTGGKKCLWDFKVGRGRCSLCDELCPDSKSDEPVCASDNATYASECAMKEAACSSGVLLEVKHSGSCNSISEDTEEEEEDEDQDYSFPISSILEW
Chain of Luciferin 4-monooxygenase (Photinus pyralis) (P08659 whole entry, looked up): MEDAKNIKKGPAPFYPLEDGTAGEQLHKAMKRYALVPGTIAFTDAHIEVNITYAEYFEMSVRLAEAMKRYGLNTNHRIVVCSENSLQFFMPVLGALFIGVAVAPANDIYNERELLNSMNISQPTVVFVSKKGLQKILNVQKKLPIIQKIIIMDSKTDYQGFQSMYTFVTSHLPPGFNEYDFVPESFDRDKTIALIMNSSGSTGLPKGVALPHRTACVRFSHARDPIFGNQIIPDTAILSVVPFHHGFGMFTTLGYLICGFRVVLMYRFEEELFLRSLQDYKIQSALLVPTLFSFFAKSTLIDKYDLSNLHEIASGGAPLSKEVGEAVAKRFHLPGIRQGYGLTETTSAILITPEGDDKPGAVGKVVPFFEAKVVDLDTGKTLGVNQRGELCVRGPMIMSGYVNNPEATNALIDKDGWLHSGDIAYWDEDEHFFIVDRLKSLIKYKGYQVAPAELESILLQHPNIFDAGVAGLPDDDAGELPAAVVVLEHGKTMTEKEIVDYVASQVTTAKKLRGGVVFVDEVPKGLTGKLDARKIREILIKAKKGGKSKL
Chain of Torsin-1A (Homo sapiens) (O14656 whole entry, looked up): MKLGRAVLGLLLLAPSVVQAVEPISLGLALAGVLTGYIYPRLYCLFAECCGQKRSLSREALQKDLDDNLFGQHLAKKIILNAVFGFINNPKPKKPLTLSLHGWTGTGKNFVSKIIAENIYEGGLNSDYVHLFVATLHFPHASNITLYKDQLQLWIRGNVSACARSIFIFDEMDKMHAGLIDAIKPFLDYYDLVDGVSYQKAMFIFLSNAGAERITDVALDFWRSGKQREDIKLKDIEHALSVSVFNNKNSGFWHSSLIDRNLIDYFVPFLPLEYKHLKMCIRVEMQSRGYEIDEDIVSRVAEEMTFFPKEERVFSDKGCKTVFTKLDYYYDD
Chain of Fibroblast growth factor 2 (Homo sapiens) (P09038 whole entry, looked up): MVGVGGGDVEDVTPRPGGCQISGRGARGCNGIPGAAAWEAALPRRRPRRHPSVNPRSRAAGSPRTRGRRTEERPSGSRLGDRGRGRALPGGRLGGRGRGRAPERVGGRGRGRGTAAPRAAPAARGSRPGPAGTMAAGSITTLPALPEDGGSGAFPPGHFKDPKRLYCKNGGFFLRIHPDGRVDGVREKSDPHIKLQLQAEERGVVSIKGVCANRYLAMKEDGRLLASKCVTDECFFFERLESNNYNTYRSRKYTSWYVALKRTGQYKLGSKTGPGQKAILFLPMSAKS

For `O=[N+]([O-])c1ccc(C[n+]2ccc(-c3ccc(CO)cc3)cc2)o1`, the composite z-score in test [1] is 1.38; in [2] it was 0.148; in [3], 0.197; in test [4] it was -0.0943; in test [5] it was 1.34; in test [6], 0.59. Further, the composite z-score was 0.362 in the test with Lefty1; 1.17 in test [8]; -0.0922 in test [10]; 0.85 in [15]; 0.0816 in [16]; -0.078 with Torsin-1A (Homo sapiens) [17]. For the same compound, the composite z-score was 0.0063 with Torsin-1A (Homo sapiens) [18] and 1.44 in [19]. Also, the z-score in [7] was -0.93; in test [9] it was -0.208 (inactive); in test [11], -1.13 (inactive); in test [12], -0.42 (inactive); in test [13], -0.464 (inactive); in test [14], 0.239 (inactive).

On to `O=C(Nc1cc(Br)ccc1C(=O)NCc1cccc(O)c1)c1ccccc1`, for which the composite z-score is 1.95 in test [1]; 1.02 in test [2]; 0.243 in test [3]; 0.828 in test [4]; 0.0635 in [5]; 0.324 in [6]. In addition, the composite z-score is -0.241 in the test on Lefty1; 1.01 in [8]; 0.189 in test [10]; 0.827 in test [15]; 0.129 in [16]; 0.476 in the test with Torsin-1A (Homo sapiens) [17]. Moreover, the composite z-score with Torsin-1A (Homo sapiens) [18] is 0.533; in test [19], 0.349. In addition, the z-score in [7] was 0.252; in test [9], -0.0565 (inactive); in test [11] it was -2.32 (inactive); in test [12] it was -0.26 (inactive); in test [13], -0.374 (inactive); in [14], -0.334 (inactive).

Regarding `COCC1=C([C@H](O)CCc2ccccc2)[C@H](CO)[C@@H]2C(=O)N(C)C(=O)[C@@H]2C1`, the composite z-score is -0.0971 in test [1]; -0.204 in test [2]; 0.0647 in test [3]; -0.114 in [4]; 0.191 in [5]; 0.584 in test [6]. In addition, the composite z-score was 0.388 with Lefty1; -0.368 in test [8]; -0.147 in [10]; -0.11 in [15]; -0.0313 in test [16]; 0.389 in the test with Torsin-1A (Homo sapiens) [17]. The composite z-score with Torsin-1A (Homo sapiens) [18] came out at 0.414; in test [19], 0.552. The z-score in test [7] was 0.982; in [9], -1.08 (inactive); in test [11] it was -0.398 (inactive); in test [12] it was -0.668 (inactive); in [13], 0.496 (inactive); in [14], -1.67 (inactive).

For the compound `CC(C)C[C@H]1NC(=O)[C@H](C)NC(=O)[C@@]23C(=O)N[C@@H](Cc4ccccc4)C2[C@H](C)[C@@]2(C)O[C@H]2C3/C=C/C/C=C\CNC1=O` (stereo not given in full), the composite z-score in [1] is 0.528; in test [2], -0.071; in test [3] it was -0.0739; in test [4], -1.65; in test [5], 0.321; in [6] it was -0.28. Moreover, the composite z-score in the test on Lefty1 is 0.253; in [8], 0.649; in [10], -0.0392; in [15] it was -0.442; in test [16], -0.176; with Torsin-1A (Homo sapiens) [17] it was -1.09. Further, the values for the composite z-score (with Torsin-1A (Homo sapiens) [18]; in [19]) were 0.0821 and 0.366, respectively. Moreover, the z-score is 0.141 in test [7]; -0.8 (inactive) in test [9]; 0.288 (inactive) in test [11]; 0.325 (inactive) in test [12]; 2.03 (inactive) in [13]; -0.0505 (inactive) in test [14].

`COc1ccc([Si](C)(C)[C@H]2[C@H](CC(=O)N3CCC[C@H]3CO)O[C@@]3(C(=O)N(Cc4ccc(N5C(=O)c6cccc7cccc5c67)cc4)c4ccccc43)[C@@H]2C)cc1`: the composite z-score in [1] stood at 1.7; in test [2] it was 1.17; in [3], 1.18; in test [4], 0.864; in test [5], 1.07; in [6] it was 1.21. In addition, the composite z-score in the test with Lefty1 was 1.48; in test [8] it was 0.682; in test [10] it was 0.213; in test [15] it was 0.197; in test [16] it was 0.134; with Torsin-1A (Homo sapiens) [17] it was 0.81. Moreover, the composite z-score with Torsin-1A (Homo sapiens) [18] is 0.397; in test [19], 2.05. Moreover, the z-score was 0.285 in test [7]; 0.0355 (inactive) in test [9]; -3.73 (inactive) in [11]; 0.0403 (inactive) in test [12]; 0.543 (inactive) in test [13]; -0.594 (inactive) in [14].
